For one sequence, binding signal results are on record in paper PMC7862700, “An all-to-all approach to the identification of sequence-specific readers for epigenetic DNA modifications on cytosine”.

Common to all, as to test: DAPPL (digital affinity profiling via proximity ligation, sequencing); 10 mM Tris-HCl pH 7.5, 50 mM NaCl, 1 mM DTT, 4% glycerol, room temperature, 30 min; GST-TFs on glutathione beads, 16-mer random dsDNA library, 0.1% formaldehyde crosslink after washing; high values mean tight binding
One test concerns the target T1, FLI1 (Homo sapiens, UniProt Q01543 1-452).
T1 sequence: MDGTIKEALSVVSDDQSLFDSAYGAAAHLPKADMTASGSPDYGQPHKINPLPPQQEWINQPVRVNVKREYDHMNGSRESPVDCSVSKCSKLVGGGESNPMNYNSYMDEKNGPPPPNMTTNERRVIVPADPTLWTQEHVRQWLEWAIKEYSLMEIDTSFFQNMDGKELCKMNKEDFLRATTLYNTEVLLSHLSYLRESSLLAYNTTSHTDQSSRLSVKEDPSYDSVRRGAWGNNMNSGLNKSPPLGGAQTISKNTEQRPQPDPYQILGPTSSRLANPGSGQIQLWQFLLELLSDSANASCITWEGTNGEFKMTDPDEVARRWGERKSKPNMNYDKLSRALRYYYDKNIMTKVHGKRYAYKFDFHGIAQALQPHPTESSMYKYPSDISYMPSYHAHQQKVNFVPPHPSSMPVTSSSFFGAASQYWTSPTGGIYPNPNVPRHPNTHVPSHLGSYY
To be noted: protein: recombinant; tags: N-terminal GST; dsDNA, one strand shown. In a few lines: (§1)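 In yeast, human transcription factors were expressed with a GST fusion, then pulled down on glutathione beads and given DNA barcodes. Pooled with a tag-only sample, they were exposed to 200 nmole of a 16-mer random double-stranded DNA library (Tris/NaCl/DTT/glycerol buffer, room temperature, 30 min), washed, crosslinked with 0.1% formaldehyde, proximity-ligated using BsaI/T4 ligase for 1 h at 37 °C, PCR-amplified and read on an Illumina NextSeq500. Each hexamer's frequency of reads for a factor, divided by the matching frequency for the tag-only sample, gives the binding signal.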

For a further test, the target named is T2, ELK1 (Homo sapiens, UniProt P19419 1-428).
T2 sequence: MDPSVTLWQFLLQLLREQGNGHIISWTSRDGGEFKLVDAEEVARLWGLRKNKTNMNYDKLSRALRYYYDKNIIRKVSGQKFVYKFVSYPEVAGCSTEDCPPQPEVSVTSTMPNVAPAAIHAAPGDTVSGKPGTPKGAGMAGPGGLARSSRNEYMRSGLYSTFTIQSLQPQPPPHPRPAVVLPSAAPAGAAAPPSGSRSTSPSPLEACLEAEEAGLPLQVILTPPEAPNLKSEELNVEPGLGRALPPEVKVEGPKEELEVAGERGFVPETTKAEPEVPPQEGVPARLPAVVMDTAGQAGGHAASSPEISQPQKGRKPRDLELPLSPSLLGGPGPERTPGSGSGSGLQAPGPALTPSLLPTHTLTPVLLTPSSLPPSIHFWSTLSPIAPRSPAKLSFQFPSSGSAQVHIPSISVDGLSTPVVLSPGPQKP
To be noted: protein: recombinant; tags: N-terminal GST; dsDNA, one strand shown. The gist of the method:
as §1

A further test addresses T3, GABPA (Homo sapiens, UniProt Q06546 1-454).
T3 sequence: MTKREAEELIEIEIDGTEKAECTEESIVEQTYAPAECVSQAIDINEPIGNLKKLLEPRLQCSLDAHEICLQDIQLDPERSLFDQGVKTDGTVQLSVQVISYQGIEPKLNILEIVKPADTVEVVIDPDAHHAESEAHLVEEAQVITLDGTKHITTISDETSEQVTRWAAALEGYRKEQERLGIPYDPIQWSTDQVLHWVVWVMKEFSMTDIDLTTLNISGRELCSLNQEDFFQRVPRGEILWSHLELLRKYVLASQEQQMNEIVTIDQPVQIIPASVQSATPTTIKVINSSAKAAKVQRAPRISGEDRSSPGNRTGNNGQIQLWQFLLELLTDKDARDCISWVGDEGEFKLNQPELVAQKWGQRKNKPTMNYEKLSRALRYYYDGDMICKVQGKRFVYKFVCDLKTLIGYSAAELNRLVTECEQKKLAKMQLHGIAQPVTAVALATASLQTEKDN
To be noted: protein: recombinant; tags: N-terminal GST; dsDNA, one strand shown. The gist of the method:
as §1

The target in a further test is T4, ERG (Homo sapiens, UniProt P11308 1-479).
T4 sequence: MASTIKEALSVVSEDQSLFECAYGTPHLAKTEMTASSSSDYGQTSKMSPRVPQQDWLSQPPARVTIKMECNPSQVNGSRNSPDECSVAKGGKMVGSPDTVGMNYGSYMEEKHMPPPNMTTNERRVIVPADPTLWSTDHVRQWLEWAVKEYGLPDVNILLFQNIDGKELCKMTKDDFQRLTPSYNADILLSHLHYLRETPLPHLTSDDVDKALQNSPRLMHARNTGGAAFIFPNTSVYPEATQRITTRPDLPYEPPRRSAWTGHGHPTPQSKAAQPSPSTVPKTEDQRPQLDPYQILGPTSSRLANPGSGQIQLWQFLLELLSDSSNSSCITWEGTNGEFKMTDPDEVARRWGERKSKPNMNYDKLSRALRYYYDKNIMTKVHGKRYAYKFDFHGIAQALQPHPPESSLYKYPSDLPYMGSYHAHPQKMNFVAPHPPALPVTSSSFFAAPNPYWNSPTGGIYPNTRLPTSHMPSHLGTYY
Particulars: protein: recombinant; tags: N-terminal GST; dsDNA, one strand shown. In a few lines: as §1

The next test deals with ELF1 (Homo sapiens, UniProt P32519 1-619). Particulars: protein: recombinant; tags: N-terminal GST; dsDNA, one strand shown. The gist of the method:
as §1

For the next test, the target named is T5, EHF (Homo sapiens, UniProt Q9NZC4 1-300).
T5 sequence: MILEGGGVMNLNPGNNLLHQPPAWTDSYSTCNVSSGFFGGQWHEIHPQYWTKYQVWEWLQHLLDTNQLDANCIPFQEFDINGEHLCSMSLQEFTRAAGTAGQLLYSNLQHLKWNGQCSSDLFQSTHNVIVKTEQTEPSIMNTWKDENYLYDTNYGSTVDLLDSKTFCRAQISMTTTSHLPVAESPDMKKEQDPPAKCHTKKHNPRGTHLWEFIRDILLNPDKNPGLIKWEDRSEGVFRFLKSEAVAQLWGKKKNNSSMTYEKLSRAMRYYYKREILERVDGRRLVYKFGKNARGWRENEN
Particulars: protein: recombinant; tags: N-terminal GST; dsDNA, one strand shown. The gist of the method:
as §1

The target in a further test is SPI1 (Homo sapiens, UniProt P17947 1-270). Particulars: protein: recombinant; tags: N-terminal GST; dsDNA, one strand shown. In a few lines:
as §1

In a further test the target is SPIB (Homo sapiens, UniProt Q01892 1-262). To be noted: protein: recombinant; tags: N-terminal GST; dsDNA, one strand shown. The gist of the method:
as §1

In the next test the target is T6, ELK3 (Homo sapiens, UniProt P41970 1-407).
T6 sequence: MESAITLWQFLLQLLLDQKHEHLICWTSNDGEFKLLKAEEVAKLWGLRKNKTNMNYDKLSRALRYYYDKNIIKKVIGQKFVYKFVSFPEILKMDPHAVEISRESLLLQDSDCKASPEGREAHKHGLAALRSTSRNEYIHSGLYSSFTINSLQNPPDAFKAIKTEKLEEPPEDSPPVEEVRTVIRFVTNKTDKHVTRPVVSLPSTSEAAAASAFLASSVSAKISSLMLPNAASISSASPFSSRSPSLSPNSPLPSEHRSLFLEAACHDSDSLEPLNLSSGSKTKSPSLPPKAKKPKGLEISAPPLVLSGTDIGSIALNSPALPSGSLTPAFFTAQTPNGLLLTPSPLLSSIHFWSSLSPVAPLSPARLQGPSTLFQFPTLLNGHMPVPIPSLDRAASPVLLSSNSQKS
To be noted: protein: recombinant; tags: N-terminal GST; dsDNA, one strand shown. In a few lines: as §1

In the next test the target is T7, FEV (Homo sapiens, UniProt Q99581 1-238).
T7 sequence: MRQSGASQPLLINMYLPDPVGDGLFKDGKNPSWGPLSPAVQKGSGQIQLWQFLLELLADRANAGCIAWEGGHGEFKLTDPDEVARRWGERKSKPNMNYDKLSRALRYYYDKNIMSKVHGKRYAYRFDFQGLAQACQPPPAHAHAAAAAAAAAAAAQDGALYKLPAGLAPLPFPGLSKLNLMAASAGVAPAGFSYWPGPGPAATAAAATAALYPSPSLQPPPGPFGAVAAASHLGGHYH
Particulars: protein: recombinant; tags: N-terminal GST; dsDNA, one strand shown. In a few lines: as §1

The target in another test is ETV5 (Homo sapiens, UniProt P41161 1-510). Particulars: protein: recombinant; tags: N-terminal GST; dsDNA, one strand shown. In a few lines:
as §1

The target of another test is HSF1 (Homo sapiens, UniProt Q00613 1-529). To be noted: protein: recombinant; tags: N-terminal GST; chain copies: 3; dsDNA, one strand shown. In a few lines:
as §1

A further test addresses T8, SPIC (Homo sapiens, UniProt Q8N5J4 1-248).
T8 sequence: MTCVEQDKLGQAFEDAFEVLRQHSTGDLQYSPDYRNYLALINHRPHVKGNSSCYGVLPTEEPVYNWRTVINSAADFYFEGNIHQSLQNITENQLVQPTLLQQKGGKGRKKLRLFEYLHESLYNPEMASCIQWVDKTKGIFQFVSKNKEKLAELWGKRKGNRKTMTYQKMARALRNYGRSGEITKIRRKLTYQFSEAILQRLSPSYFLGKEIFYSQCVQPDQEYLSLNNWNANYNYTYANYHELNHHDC
To be noted: protein: recombinant; tags: N-terminal GST; dsDNA, one strand shown. In a few lines:
as §1

The target of the next test is ELF4 (Homo sapiens, UniProt Q99607 1-663). To be noted: protein: recombinant; tags: N-terminal GST; dsDNA, one strand shown. The gist of the method:
as §1

In the next test the target is T9, ELK4 (Homo sapiens, UniProt P28324-2 1-405).
T9 sequence: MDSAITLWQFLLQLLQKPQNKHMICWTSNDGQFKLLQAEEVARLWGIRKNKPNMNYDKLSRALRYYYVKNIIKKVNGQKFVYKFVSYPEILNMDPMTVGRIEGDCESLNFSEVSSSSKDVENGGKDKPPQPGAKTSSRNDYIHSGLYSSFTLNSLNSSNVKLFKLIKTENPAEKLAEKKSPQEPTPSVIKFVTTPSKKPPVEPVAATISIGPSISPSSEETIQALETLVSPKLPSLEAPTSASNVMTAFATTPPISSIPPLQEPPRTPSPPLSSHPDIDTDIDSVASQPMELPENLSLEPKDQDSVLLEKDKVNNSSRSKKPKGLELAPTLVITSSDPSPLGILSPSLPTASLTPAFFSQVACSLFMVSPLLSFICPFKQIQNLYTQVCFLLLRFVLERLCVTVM
To be noted: protein: recombinant; tags: N-terminal GST; dsDNA, one strand shown. The gist of the method:
as §1

The target in the next test is T10, ETV2 (Homo sapiens, UniProt O00321 1-342).
T10 sequence: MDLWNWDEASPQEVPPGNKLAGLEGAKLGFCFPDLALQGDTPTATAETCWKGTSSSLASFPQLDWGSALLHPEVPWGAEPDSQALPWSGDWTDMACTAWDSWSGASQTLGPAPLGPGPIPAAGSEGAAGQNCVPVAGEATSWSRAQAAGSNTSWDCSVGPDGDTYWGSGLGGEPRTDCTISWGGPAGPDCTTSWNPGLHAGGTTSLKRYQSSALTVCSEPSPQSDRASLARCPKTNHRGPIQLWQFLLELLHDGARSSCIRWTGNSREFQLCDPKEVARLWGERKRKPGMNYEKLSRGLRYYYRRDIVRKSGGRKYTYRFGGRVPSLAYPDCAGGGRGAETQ
Particulars: protein: recombinant; tags: N-terminal GST; dsDNA, one strand shown. In a few lines: as §1

The next test has as its target T11, ELF3 (Homo sapiens, UniProt P78545 1-371).
T11 sequence: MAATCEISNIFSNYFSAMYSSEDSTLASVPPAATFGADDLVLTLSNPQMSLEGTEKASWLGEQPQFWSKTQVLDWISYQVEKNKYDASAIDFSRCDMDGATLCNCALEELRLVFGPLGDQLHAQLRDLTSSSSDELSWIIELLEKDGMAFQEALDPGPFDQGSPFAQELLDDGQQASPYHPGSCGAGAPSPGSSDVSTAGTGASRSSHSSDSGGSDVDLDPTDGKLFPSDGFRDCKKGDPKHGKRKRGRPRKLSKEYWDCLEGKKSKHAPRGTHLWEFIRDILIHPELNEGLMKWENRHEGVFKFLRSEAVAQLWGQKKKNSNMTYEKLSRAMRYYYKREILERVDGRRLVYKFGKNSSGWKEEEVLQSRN
To be noted: protein: recombinant; tags: N-terminal GST; dsDNA, one strand shown. In a few lines:
as §1

A further test has as its target CRX (Homo sapiens, UniProt O43186 1-299). Particulars: protein: recombinant; tags: N-terminal GST; dsDNA, one strand shown. In a few lines: as §1
Another test has as its target ETV1 (Homo sapiens, UniProt P50549 1-477). To be noted: protein: recombinant; tags: N-terminal GST; dsDNA, one strand shown. In a few lines:
as §1

Chain of ELF1 (P32519 whole entry): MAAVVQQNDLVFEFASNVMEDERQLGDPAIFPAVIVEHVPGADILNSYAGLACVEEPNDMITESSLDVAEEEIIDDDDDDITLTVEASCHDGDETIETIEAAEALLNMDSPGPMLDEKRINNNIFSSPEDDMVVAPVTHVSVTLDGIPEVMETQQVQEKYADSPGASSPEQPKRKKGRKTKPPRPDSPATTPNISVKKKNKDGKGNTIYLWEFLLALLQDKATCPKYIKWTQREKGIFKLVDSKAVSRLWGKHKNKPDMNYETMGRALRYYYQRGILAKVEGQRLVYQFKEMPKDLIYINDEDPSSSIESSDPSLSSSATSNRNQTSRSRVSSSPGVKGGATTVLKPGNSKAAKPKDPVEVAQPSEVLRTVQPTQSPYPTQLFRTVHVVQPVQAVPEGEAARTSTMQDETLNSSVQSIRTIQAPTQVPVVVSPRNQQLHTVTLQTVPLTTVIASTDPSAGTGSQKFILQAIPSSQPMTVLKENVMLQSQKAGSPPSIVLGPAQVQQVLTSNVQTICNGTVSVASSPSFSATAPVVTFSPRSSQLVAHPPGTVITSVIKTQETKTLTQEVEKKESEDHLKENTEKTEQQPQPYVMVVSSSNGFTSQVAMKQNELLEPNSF
Chain of CRX (O43186 whole entry): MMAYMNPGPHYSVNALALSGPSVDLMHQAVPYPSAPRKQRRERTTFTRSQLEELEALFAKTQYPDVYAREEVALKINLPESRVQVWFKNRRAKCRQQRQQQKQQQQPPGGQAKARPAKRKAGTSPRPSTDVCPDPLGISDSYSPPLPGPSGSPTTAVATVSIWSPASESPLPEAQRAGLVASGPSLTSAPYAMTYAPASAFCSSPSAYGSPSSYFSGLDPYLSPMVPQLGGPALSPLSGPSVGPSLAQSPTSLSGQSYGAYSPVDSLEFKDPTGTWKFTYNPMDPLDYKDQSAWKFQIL
Chain of ETV5 (P41161 whole entry): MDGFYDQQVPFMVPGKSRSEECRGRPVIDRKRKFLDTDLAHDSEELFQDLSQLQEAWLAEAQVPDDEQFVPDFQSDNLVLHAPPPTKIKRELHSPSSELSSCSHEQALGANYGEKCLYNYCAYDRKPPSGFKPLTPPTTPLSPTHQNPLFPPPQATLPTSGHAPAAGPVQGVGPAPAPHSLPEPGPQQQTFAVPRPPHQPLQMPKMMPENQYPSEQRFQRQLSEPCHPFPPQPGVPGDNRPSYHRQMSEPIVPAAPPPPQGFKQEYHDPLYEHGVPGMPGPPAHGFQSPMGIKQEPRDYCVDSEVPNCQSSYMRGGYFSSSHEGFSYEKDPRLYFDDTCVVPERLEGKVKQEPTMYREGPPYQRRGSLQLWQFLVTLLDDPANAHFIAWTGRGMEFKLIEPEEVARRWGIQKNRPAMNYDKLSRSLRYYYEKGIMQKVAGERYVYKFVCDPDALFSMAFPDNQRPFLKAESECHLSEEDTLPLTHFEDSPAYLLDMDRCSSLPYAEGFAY
Chain of SPIB (Q01892 whole entry): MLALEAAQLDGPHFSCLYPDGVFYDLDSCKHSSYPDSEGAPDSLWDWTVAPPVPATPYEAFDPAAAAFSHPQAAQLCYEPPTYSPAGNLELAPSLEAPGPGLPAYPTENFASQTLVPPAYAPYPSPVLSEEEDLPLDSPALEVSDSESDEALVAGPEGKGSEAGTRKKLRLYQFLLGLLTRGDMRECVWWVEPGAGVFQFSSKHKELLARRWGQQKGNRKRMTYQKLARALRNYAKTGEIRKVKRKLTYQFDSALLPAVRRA
Chain of ETV1 (P50549 whole entry): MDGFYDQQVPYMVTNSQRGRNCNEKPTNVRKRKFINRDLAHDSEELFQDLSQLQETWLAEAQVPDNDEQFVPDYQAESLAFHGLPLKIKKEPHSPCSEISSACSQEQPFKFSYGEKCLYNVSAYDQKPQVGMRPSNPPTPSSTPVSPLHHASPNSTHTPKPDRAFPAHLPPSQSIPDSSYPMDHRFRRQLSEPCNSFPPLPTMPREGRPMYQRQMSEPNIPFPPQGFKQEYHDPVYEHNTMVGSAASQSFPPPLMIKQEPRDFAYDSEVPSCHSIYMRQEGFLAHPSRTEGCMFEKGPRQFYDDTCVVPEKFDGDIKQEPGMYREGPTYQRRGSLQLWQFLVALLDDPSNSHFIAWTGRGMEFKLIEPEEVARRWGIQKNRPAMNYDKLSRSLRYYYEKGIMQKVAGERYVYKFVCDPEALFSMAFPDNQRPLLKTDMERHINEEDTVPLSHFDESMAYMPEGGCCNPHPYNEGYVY
Chain of ELF4 (Q99607 whole entry): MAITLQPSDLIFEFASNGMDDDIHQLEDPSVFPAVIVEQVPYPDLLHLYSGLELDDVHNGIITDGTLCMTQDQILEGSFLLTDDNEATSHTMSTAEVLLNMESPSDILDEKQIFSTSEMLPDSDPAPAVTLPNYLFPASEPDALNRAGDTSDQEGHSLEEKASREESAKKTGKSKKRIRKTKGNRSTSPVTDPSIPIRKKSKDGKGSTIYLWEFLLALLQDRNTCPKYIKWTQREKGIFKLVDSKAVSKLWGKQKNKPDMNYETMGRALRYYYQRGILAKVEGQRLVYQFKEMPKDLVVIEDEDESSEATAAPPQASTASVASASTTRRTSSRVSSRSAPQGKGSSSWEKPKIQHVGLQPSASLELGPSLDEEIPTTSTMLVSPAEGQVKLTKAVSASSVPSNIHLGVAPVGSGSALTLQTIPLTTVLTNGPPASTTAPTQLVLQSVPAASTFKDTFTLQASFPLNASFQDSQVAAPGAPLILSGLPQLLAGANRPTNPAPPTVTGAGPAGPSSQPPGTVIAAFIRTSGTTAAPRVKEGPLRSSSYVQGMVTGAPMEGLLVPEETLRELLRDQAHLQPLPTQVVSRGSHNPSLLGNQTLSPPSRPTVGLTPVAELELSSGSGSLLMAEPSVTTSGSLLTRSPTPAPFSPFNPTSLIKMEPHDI
Chain of HSF1 (Q00613 whole entry): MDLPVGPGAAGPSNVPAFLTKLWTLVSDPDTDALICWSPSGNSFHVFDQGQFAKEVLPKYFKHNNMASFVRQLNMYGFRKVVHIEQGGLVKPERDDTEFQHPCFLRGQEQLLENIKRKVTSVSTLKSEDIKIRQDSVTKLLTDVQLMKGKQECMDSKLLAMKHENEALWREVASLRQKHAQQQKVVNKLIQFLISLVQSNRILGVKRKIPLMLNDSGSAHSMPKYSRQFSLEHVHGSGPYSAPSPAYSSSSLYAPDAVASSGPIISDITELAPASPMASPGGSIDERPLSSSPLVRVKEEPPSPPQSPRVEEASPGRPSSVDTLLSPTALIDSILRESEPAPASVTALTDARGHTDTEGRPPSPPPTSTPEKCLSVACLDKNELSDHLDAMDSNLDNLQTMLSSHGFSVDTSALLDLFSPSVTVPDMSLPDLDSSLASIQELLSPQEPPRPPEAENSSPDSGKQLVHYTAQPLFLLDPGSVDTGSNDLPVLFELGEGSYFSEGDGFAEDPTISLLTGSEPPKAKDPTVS

Consider CGAATT, for which the binding signal with FLI1 was 1.13 fold enrichment (6-mer frequency, TF over GST control); with ELK1, 1.1 fold enrichment (6-mer frequency, TF over GST control); with GABPA, 1.27 fold enrichment (6-mer frequency, TF over GST control); with ERG, 1.23 fold enrichment (6-mer frequency, TF over GST control); with ELF1, 1.2 fold enrichment (6-mer frequency, TF over GST control); with EHF it was 1.19 fold enrichment (6-mer frequency, TF over GST control). Further, the binding signal with SPI1 is 1.22 fold enrichment (6-mer frequency, TF over GST control); with SPIB it was 1.23 fold enrichment (6-mer frequency, TF over GST control); with ELK3, 1.23 fold enrichment (6-mer frequency, TF over GST control); with FEV, 1.14 fold enrichment (6-mer frequency, TF over GST control); in the test with ETV5 it was 1.21 fold enrichment (6-mer frequency, TF over GST control); with HSF1, 1.79 fold enrichment (6-mer frequency, TF over GST control). Besides, the binding signal was 1.25 fold enrichment (6-mer frequency, TF over GST control) with SPIC; 1.17 fold enrichment (6-mer frequency, TF over GST control) with ELF4; 1.36 fold enrichment (6-mer frequency, TF over GST control) with ELK4; 1.02 fold enrichment (6-mer frequency, TF over GST control) in the test with ETV2; 1.18 fold enrichment (6-mer frequency, TF over GST control) with ELF3; 1.63 fold enrichment (6-mer frequency, TF over GST control) in the test with CRX. The binding signal with ETV1 is 1.15 fold enrichment (6-mer frequency, TF over GST control).
